± gives the standard deviation of the averaged measurements. Over roughly 25,000 sequences, “ln(normalized median fluorescence intensity)” has its median near 7.9; the highest 2% begin near 11. Only a selection was taken, and the highest values are over-represented in it overall.

The test system of the experiment is PfAP2-I AP2 domain 3 (GST-tagged). Description: gcPBM binding intensity (ln(normalized median fluorescence intensity)); higher = stronger DNA binding. In short, it runs like this:
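In this array assay, P. falciparum DNA-binding domains with a GST tag, expressed in E. coli, were applied for 1 h to primer-extended double-stranded 36-bp intergenic genomic probes and negative controls on an Agilent 4 × 180k array. Bound protein was visualised with Alexa488 anti-GST antibody at 488 nm. Binding intensity is the highest Masliner-normalised natural-log median intensity across replicate spots of either probe orientation.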
In the case of “TTTTGAATTAAACAAGCATGCTTTATTTACTTCTTA [TGCATGCA_site289]”, the “gcPBM binding intensity (ln)” value was determined as 7.59 ± 0.86.

Consider “ATTTTTAATTTTTTCACACATATATTTAAAATAAAA [CACACA_site4799]”, for which the “gcPBM binding intensity (ln)” value amounted to 7.94 ± 0.49.

As for “TATTACAAATATGGCACACATATATATATATATATT [CACACA_site3268]”, the “gcPBM binding intensity (ln)” value was 8.69 ± 0.2.

In the case of “ATAAAAAGAAATCCAATACACACCTTCAAAATGGGT [CACACA_site1622]”, the “gcPBM binding intensity (ln)” value came to 7.71 ± 0.72.

With “TATGAATGGTTAAGTACACACATATTAATATAGGTA [CACACA_site7606]”, the “gcPBM binding intensity (ln)” value turned out to be 7.79 ± 0.49.

Turning to “AAGGGTTATAAAAATTGTACTTTTTTTATTTTTTTT [XGTACX_site1313]”, the “gcPBM binding intensity (ln)” value worked out at 7.72 ± 0.56.

Take “GAGAGGTATCAAAAATGTACACATATATATATGTAT [XGTACX_site5611]”: the “gcPBM binding intensity (ln)” value was 7.79 ± 0.47.

In the case of “AAGTTTAAAATCTTTGCACACATATAAATAAATATA [CACACA_site2554]”, the “gcPBM binding intensity (ln)” value amounted to 8.94 ± 0.12.

For “ATATAATATCTGTATACACACATATTATATAATATT [CACACA_site5940]”, the “gcPBM binding intensity (ln)” value stood at 7.86 ± 0.51.

In the case of “AAAATTAAAAATAACACACACATATATATATTTATA [CACACA_site2776]”, the “gcPBM binding intensity (ln)” value is 7.66 ± 0.34.

With “TTAATATTAATATATTGTACATATATGCACATATTT [XGTACX_site6569]”, the “gcPBM binding intensity (ln)” value worked out at 9.1 ± 0.18.

“TGTGCATAAATTTATGCACACATAAAAAAAAAAAAA [CACACA_site8954]”: the “gcPBM binding intensity (ln)” value stood at 11.5 ± 0.93.

For the sequence “TTTTATTTTTTTAAATGTACACATATTAATGTAAGG [XGTACX_site319]”, the “gcPBM binding intensity (ln)” value amounted to 7.92 ± 0.3.

For “TATATGAACTTATATACACACCATTTTTGTAAATCT [CACACA_site4547]”, the “gcPBM binding intensity (ln)” value was determined as 7.62 ± 0.54.

Turning to “TATCCCTTAGAATACACACCCATATGAGGGTGAACT [CACACA_site5610]”, the “gcPBM binding intensity (ln)” value was 7.76 ± 0.26.

“TATTAATTTCTTTTTTCTCATCACTTTCAAAATGAA [CACACA_negctrl_site1055]”: the “gcPBM binding intensity (ln)” value was 7.9 ± 0.47.

Consider “TTAAAGCACCCATGCACACACACAAAGGAAAAGAAA [CACACA_site233]”, for which the “gcPBM binding intensity (ln)” value was 11.1 ± 0.93.

For “TAATTTTATATTAAAAGTACATAATAAAAACTATAA [XGTACX_site8779]”, the “gcPBM binding intensity (ln)” value was determined as 7.79 ± 0.22.

Regarding “TCTAATTTAAAATACACACACATATCTATAATATAT [CACACA_site7029]”, the “gcPBM binding intensity (ln)” value is 7.63 ± 0.28.

Consider “ATAAAAATAAAAAGTGTGCACACAAAAATATATATA [GTGCAC_site9931]”, for which the “gcPBM binding intensity (ln)” value worked out at 9.96 ± 0.33.

In the case of “AAATAAAGAATATAAATACACACTTAAATATATATT [CACACA_site4007]”, the “gcPBM binding intensity (ln)” value turned out to be 7.58 ± 0.61.

On to “TAAAACACTCATGGCACACATAAAACATTTTTATGA [CACACA_site3574]”, for which the “gcPBM binding intensity (ln)” value came to 8.18 ± 0.24.

Turning to “AATGGGTTACACATATGTACATAAAATATAAAAAAT [XGTACX_site3440]”, the “gcPBM binding intensity (ln)” value is 8.06 ± 0.73.

As for “AGAAGAAAAGAAATATGTACATAAACGTCTGAACTA [XGTACX_site1699]”, the “gcPBM binding intensity (ln)” value worked out at 7.8 ± 0.71.

On to “ATTATTATATATATAACACACATAATTATATACTTA [CACACA_site1563]”, for which the “gcPBM binding intensity (ln)” value worked out at 7.89 ± 0.38.

Regarding “TGTAATATATGTATTGCACACCTATAACCATTATTT [CACACA_site8422]”, the “gcPBM binding intensity (ln)” value was 9.89 ± 0.3.

With “AGTAGTCTGGAGAAAAGTACATAGTATCTGGTAGCT [XGTACX_site2027]”, the “gcPBM binding intensity (ln)” value is 7.98 ± 0.52.

Regarding “ATAATATTTTAATGCACACACACAAAAAAAAAAAAA [CACACA_site2891]”, the “gcPBM binding intensity (ln)” value was found to be 11.2 ± 0.61.

Regarding “ATGGATTTTACCATAGCACACATATATGAATATTTT [CACACA_site8535]”, the “gcPBM binding intensity (ln)” value was found to be 7.96 ± 0.54.

“CATAATACATATAACACACACAATTATACATAAAAT [CACACA_site3233]”: the “gcPBM binding intensity (ln)” value is 7.88 ± 0.33.

“AATATATTGCACCATTGGACCTGAATAATTCTTCCA [CACACA_negctrl_site1071]”: the “gcPBM binding intensity (ln)” value amounted to 11.8 ± 0.81.

As for “AATATAAGTTTATTAGTGCACAGATAAATATATATT [GTGCAC_site9784]”, the “gcPBM binding intensity (ln)” value was found to be 11.4 ± 0.23.

These data come from the supplement of paper PMC11417369.
